Test results from PubChem BioAssay AID651599 (National Center for Advancing Translational Sciences (NCATS), 2012).
Results filed as inconclusive are left out. Calls come from the whole dose curve; as a rule, active = well fitted inhibition curve with a large enough effect; inconclusive = small, poorly fitted or top-dose-only effect; inactive = no such curve, though single readings can be large or run the other way.

Each compound was assayed against Tumor susceptibility gene 101 protein (Homo sapiens) (UniProt Q99816) (assay: qHTS Assay for Iinhibitors of HIV-1 Budding by Blocking the Interaction of PTAP/TSG101: Hit Validation in TR assay). Details: Tsg101 binding domain + Texas Red-labeled PTAP peptide, fluorescence polarization, 20 min; series mostly up to 57.5 µM; activity change, negative = inhibition: at the top concentration.
Method in brief: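 Texas Red-PTAP peptide (50 nM) binding to Tsg101 binding domain (10 uM), both final, in pH 7.5 HEPES buffer, read as polarization after 20 min at room temperature; compounds pinned before peptide addition.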
% is set by controls: 0 for no effect and ±100 for the full control effect.

Sequence of Tumor susceptibility gene 101 protein (Homo sapiens) (Q99816 whole entry, looked up, the tested form may be a part): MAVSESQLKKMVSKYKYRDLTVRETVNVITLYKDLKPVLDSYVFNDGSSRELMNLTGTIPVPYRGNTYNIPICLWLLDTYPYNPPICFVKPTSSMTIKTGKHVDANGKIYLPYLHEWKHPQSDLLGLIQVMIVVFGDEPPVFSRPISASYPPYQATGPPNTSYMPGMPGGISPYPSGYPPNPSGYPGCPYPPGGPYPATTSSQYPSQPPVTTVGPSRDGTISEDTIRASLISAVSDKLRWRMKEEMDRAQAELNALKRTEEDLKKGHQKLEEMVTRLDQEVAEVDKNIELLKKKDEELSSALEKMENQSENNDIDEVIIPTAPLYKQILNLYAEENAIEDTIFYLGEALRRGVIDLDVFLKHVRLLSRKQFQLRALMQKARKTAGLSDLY

Activity change, negative = inhibition, inactive:
CSC1=NSC2=NC(=O)/C(=C/c3coc4ccccc4c3=O)C(=N)N12 -61.3%
COc1c([N+](=O)[O-])c(=O)n(-c2ccccc2)c2ccccc12 -0.146%
c1ccc(-c2cn3nc(-c4ccccc4)c(-c4ccccc4)nc3n2)cc1 46.9%
O=C1C=CC(=O)c2c(O)c(CO)c(CO)c(O)c21 -27.2%
CCCNc1c(F)c(F)c2c(C)c3ccccc3nc2c1F 14.3%
Oc1oc(-c2ccccc2)nc1C=Nc1cccc2ccccc12 -19.4%
O=C(Nc1ccccc1F)C(=Cc1sc(N2CCOCC2)nc1-c1ccccc1)C(=O)Nc1ccccc1F 0.0258%
Cc1cc(C=C2C(=O)c3ccccc3C2=O)c(C)n1-c1ccc(Cl)cc1 -8.23%
CC(=O)Nc1ccc(N=Cc2c(O)c(C(=O)Nc3ccccc3)cc3ccccc23)cc1 34.2%
Cc1cc(/C=C2\SC(=S)N(Cc3ccco3)C2=O)c(C)n1-c1cccnc1 -20.6%
N=C1CCC(=N)c2c1c(O)c1ccccc1c2O -1.22%
CCN(CC)S(=O)(=O)c1ccc(C(=O)OCCN2C(=O)c3cccc4c(N5CCOCC5)ccc(c34)C2=O)cc1 9.03%
O=C(NCCc1ccc(F)cc1)c1cccc2c1C(=O)c1ccc(N3CCC(Cc4ccccc4)CC3)cc1S2(=O)=O 181%
Cc1ccc(CNC(=O)C2CCCN(S(=O)(=O)c3c(C)[nH]c(=O)[nH]c3=O)C2)cc1 (stereo not drawn) 14.6%
CC(C)c1nnc(N2C(=O)C(O)=C(C(=O)c3cccs3)C2c2ccccc2)s1 (stereo not drawn) 26.3%
C/C(O)=c1/ccc2cccc3nc(C)nc1c23 -24%
CCN(CC)S(=O)(=O)c1ccc(C(=O)/C=C/c2ccc(-c3ccc([N+](=O)[O-])cc3)o2)cc1 25.5%
Cc1ccc2nc(-c3ccco3)c(Nc3ccccc3)n2c1 -12.8%
CCCN1C(=O)/C(=C/C=C2\N(CC)c3ccccc3C2(C)C)SC1=S -24.8%
O=[N+]([O-])c1ccc(-c2cn3nc(-c4ccccc4)c(-c4ccccc4)nc3n2)cc1 0.23%
COc1ncnc2c1N=C1CC(C)(C)CC(N)=C1S2 -9.77%
COc1ccc(CNS(=O)(=O)c2cc3c(cc2Cl)N(C(C)=O)CCO3)cc1 -7.94%
CCOC(=O)c1cnc2ccc(OC)cc2c1Nc1ccc(N2CCN(C)CC2)cc1 -0.735%
CCC/C(C#Cc1ccc(N(C)C)cc1)=C1/c2ccccc2C(=O)N1c1ccccc1 19.8%
C=C1CCN(c2ccc(C(=O)O)cc2[N+](=O)[O-])CC1 -22.5%
O=S(=O)(Nc1cccc(-c2ccc(N3CCCCCC3)nn2)c1)c1cccc(F)c1 11.7%
Cc1cccc(CCNC(=O)c2sc3nc4n(c(=O)c3c2C)CCCC4)c1 -20.6%
CCC(=O)Oc1ccc2c(c1)O/C(=C\c1ccco1)C2=O -3.58%
Fc1ccc(C2=CC(c3ccc(Br)o3)n3ncnc3N2)cc1 (stereo not drawn) 0.977%
O=[N+]([O-])c1ccc(Sc2cccc[n+]2[O-])c2nonc12 4.85%
Cn1nc([N+](=O)[O-])c(C(C#N)c2nc3ccccc3n2C)c(Cl)c1=O (stereo not drawn) -9.59%
Cc1ccc(C(=O)Nc2ccc(C(=O)O)cc2)cc1S(=O)(=O)NCc1ccccc1 174%
CSc1ccc(C2C(C(=O)c3ccco3)=C(O)C(=O)N2c2nnc(SC)s2)cc1 (stereo not drawn) 16.3%
CC(=O)Nc1ccc(Nc2c3c4c(cccc4n(C)c2=O)C(=O)c2ccccc2-3)cc1 -28.2%
Cc1ccc[n+](-c2nc([O-])sc2/C=N/Nc2ccc([N+](=O)[O-])cc2)c1 11.8%
CC1=CC(=C(C#N)c2nc3ccccc3s2)C=C(C)N1Cc1ccco1 25.6%
S=C(Nc1ccc(N2CCOCC2)cc1)Nc1ccc2nc(-c3ccco3)c(-c3ccco3)nc2c1 -2.44%
O=C1c2cccc3c([N+](=O)[O-])ccc(c23)C(=O)N1c1ccc(Cl)cn1 -5.67%
